± gives the standard deviation. Whole data set: some 6,200 sequences, median “pre-steady-state target cleavage rate” near 0.29, cut for the highest 2% near 2. For the sample, the highest values were picked, then their nearest neighbours and some sequences at random.
Tested on: MIWI (PIWIL1) piRISC loaded with piRNA #1 (30 nt)
Experiment: pre-steady-state target cleavage rate (min^-1); MIWI and MILI are mouse PIWI proteins and EfPiwi is from a freshwater sponge; tags in brackets are library labels; higher = faster piRNA-guided slicing of the target
Details: guide: piRNA #1 5'p-UGAGGUAGUAGGUUGUAUAGUAUCCAGAGG; auxiliary factor: 500 nM mouse GTSF1
In short: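 In this Cleave-'n-Seq assay, uncleaved targets were sequenced and normalised to depth and to weakly complementary targets. They came from a transcribed, DNA-blocked target RNA library […] mixed with 1 nM active affinity-purified piRISC carrying one synthetic guide, with or without 500 nM GTSF1 partner protein, in HEPES–potassium acetate buffer at 33 °C for 0–8 or 0–960 min. After three trials were pooled and k3 was capped at 0.0001 min^-1, the pre-steady-state cleavage rate was obtained from a burst-and-steady-state fit.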
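Note: 1 nM active piRISC with 0.1 nM target library at 33 °C single turnover.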

Sequence	pre-steady-state target cleavage rate
GGAGACCUAACUAUAGAACCUACUACCUGA	0.188 ± 0.066
GGAGUCCAUACUAUACAACCUACUACCUCA	1.63 ± 0.091
GGAGACCUAUCUUUACAACCUACUACCUGA	0.101 ± 0.025
GGAGUGGAUACUAUACAACCUACGUACCUCA	0.712 ± 0.076
GCUCUGCAUACUUUACAACCUACUACCUCA	1.68 ± 0.11
GGUCUUGGAUACUAUACAACCUACUACCUCA	1.87 ± 0.11
GCUCUGGAUACUAUACAACCUCUACCUCA	0.00616 ± 0.003
GGAGUGGAUAGUAUACAACCUACUAGCUCA	0.0218 ± 0.0063
GGAGACCUUACUAUACAUGGUACUACCUCA	0.00452 ± 0.0025
CCUCUGGAUACUUUACAACCUACUACCUGA	0.715 ± 0.1
GCUCUGGAUACUAUACAACCUACUACUUCA	2.26 ± 0.14
GGUCUGGAUACUAUACAACGUUCUACCUCA	0.117 ± 0.014
GGAGAGGAUACUAUAGAACCUACUUCCUCA	0.00722 ± 0.0046
GCUCUGCAUACUAUACAACCUACUACCUCA	1.96 ± 0.11
GGUCUGGCAUACUAUACAACCUACUACCUCA	1.86 ± 0.12
CCUCUGGAUACUAUACAACCUACUCCUCA	0.105 ± 0.022
CCUCUGGAUACCUAUACAACCUACUACCUCA	1.18 ± 0.072
GCUCUGCGAUACUAUACAACCUACUACCUCA	2.02 ± 0.12
CCUCUGGAUACUAUACAUGGUACUACCUCA	0.0547 ± 0.0094
GCUCUGGAUACUAAAGAACCUACUACCUCA	1.17 ± 0.087
GGUCUGCAUUCUAUACAACCUACUACCUCA	1.51 ± 0.11
CCUCAGGAUACUAUACAACCUACUAGCUCA	1.13 ± 0.056
CCUCUGGAAACUAUUCAACCUACUACCUCA	2.02 ± 0.13
CCACUGGAAACUAUACAACCUACUACCUCA	2.06 ± 0.11

Sequence	pre-steady-state target cleavage rate
CCUCUCGAUACUAUACAACCUACAACCUCA	1.34 ± 0.077
GCUUCUGGAUACUAUACAACCUACUACCUCA	1.94 ± 0.091
CCCCUGGAUACUAUACAACCUACUACCUCA	2.45 ± 0.15
GGAGUGUGAUACUAUACAACCUACUACCUCA	1.81 ± 0.1
GCUCUGCAUACUAUACAACCUACUACGUCA	1.24 ± 0.086
GGUCUGAAUACUAUACAACCUACUACCUCA	1.8 ± 0.097
GCGCUGGAUACUAUACAACCUACUACCUCA	1.85 ± 0.1
CCUCUGGAAACUAUACAACCUACUACCACA	2.19 ± 0.26
GGUCUGGAUACUUAUCAACCUACUACCUCA	0.863 ± 0.11
GCUCUCGAUACUAUACAACCUACUACGUCA	1.24 ± 0.079
CCACUCGAUACUAUACAACCUACUACCUCA	2.13 ± 0.14
GGAGACCUAAGUAUUCAACCUACUACCUCA	0.00289 ± 0.0023
GCUCUCGAUACUAUACAACCUUCUACCUCA	0.639 ± 0.034
GGACUCGAUUCUAUACAACCUACUACCUCA	1.61 ± 0.14
GCUCUGGAUACCAUACAACCUACUACCUCA	0.756 ± 0.059
CCUGUGCAUACUAUACAACCUACUACCUCA	2.3 ± 0.15
CCUGUGGAUACUAUACAACCUACAACCUCA	0.383 ± 0.043
CCUCUGGAUACUAUACAACCUACUUCCUCA	0.668 ± 0.053
GCUCUGGAUACUAUCCAACCUACUACCUCA	2.05 ± 0.14
GCUCUGGAUACUUAUACAACCUACUACCUCA	1.53 ± 0.084
GGAGAGGAUACUAUACAACCUACUACCUUA	1.28 ± 0.066
CUCUCUGGAUACUAUACAACCUACUACCUCA	2.1 ± 0.13
GCUCUCGAUUCUAUACAACCUACUACCUCA	2.09 ± 0.12
GGUCUGGAUACGAUACAACCUACUACCUCA	1.79 ± 0.11

Sequence	pre-steady-state target cleavage rate
GGACUGGAUACUAUACAACCUACCUACCUCA	1.06 ± 0.094
GCUCUCGAUACUAUACAACCUACUACCACA	2.17 ± 0.15
GCUCUGGAUACUUACAACCUACUACCUCA	1.18 ± 0.1
GGUCUGGUUACAAUACAACCUACUACCUCA	1.59 ± 0.12
GGUCUGGCUACUAUACAACCUACUACCUCA	1.99 ± 0.11
GGAGAGGAUACAAUACAACCUACUACCUCA	1.18 ± 0.063
GCUCUGGAUACUAUACAACCUACUACCUUCA	1.9 ± 0.13
CCUCUGGAUACUAUACAAACUACUACCUCA	1.27 ± 0.047
GCUCUGGAUACUAUACAACCUACUAUCUCA	2.32 ± 0.24
GCUCUGCAUACUAUUCAACCUACUACCUCA	1.93 ± 0.12
CCUCUGGAUACUAUACAACCUCACUACCUCA	0.0086 ± 0.0033
CCUCUGGAUACUAUACAACCUCCUACCUCA	1.32 ± 0.068
GCUCAGGAUACUAUACAUCCUACUACCUCA	1.85 ± 0.099
GGAGACGAUACUAUACAACCUACUACCUCC [g2:g24:cont:t1C]	1.5 ± 0.075
CCUCUGGAUACUAUACAACCUACUACCUCC [g2:g30:cont:t1C]	2.18 ± 0.14
GGUCUGGAUUCUAUAGAACCUACUACCUCA	0.979 ± 0.064
GGUCUGGAUACUAUACUUCCUACUACCUCA	0.248 ± 0.029
GGUCUGCAUACUAUACAACCUACUACCACA	0.7 ± 0.07
GGUCUGAUACUAUACAACCUACUACCUCA	1.79 ± 0.1
CCUCUGAAUACUAUACAACCUACUACCUCA	2.09 ± 0.13
GGUCUGGAAACUAUACAACCUACUACCACA	0.461 ± 0.05
GCUCUGGAUACUAUACAACCUACGACCUCA	1.22 ± 0.083
GGUGUGGUUACUAUACAACCUACUACCUCA	1.54 ± 0.097
GGAGAGGAUACUAUACAACCUUCUAGCUCA	0.0222 ± 0.0082

Sequence	pre-steady-state target cleavage rate
CCUCUGGAUCCUAUACAACCUACUACCUCA	1.38 ± 0.14
GCUCUGGAUACUAUACAACCUCCUACCUCA	1.2 ± 0.052
CCUCUGGAUACUAUACAACCUACUACCUCA [g2:g30:cont:t1A]	1.96 ± 0.12
GGACUGGAUGCUAUACAACCUACUACCUCA	1.82 ± 0.15
CCUCUGGAUACUAUACAACCUACUACCUCG [g2:g30:cont:t1G]	1.32 ± 0.094
GGAGUGGAUUCUAAACAACCUACUACCUCA	0.994 ± 0.069
GGAGUGCAUACAAUACAACCUACUACCUCA	1.11 ± 0.092
GGAGACCUUACUAUACAACCUACUACCCCA	0.956 ± 0.086
GGUCUCCAUACUAUACAACCUACUACCUCA	1.79 ± 0.1
CCUCUGCAUACUAUACAACCUACUACCACA	2.37 ± 0.19
GCUCAGGAUUCUAUACAACCUACUACCUCA	1.87 ± 0.092
GCUCUGGAUACUAUACAACCUACUACCUCG [g2:g29:cont:t1G]	1.29 ± 0.098
GGAGACCAUACUAUACAACCUACUACCUUCA	1.59 ± 0.1
CCUCUGGAUACUAUACAACCUACUACUUCA	2.32 ± 0.16
CCUCUGGAUACUAUACUACCUACAACCUCA	1.08 ± 0.098
GGUCAUGGAUACUAUACAACCUACUACCUCA	1.85 ± 0.11
CCUCUGGAUACUAUACAACCUACUACCCUCA	1.38 ± 0.097
GGAGACGAUACUAUACAGCCUACUACCUCA	0.668 ± 0.028
CCUCUGGAUACUAUUCAACCUAGUACCUCA	0.085 ± 0.021
CCUCAGGAUACUAAACAACCUACUACCUCA	2.07 ± 0.12
GGAGACCUAACUAUACAACCUACUACCAGA	0.385 ± 0.062
GGAGAGGAUACUAUACAACCUACCACCUCA	0.849 ± 0.049
GCUCUGGAUACUAUACAACCUACAUGCUCA	0.589 ± 0.072
GCUCGUGGAUACUAUACAACCUACUACCUCA	1.85 ± 0.095

Sequence	pre-steady-state target cleavage rate
GGAGAUGAUACUAUACAACCUACUACCUCA	1.86 ± 0.095
GCCUCUGGAUACUAUACAACCUACUACCUCA	1.89 ± 0.12
GGAGACCUAACAAUACAACCUACUACCUGA	0.00542 ± 0.0049
GGAGAGGAUUCUAUACAACCUACUACCACA	0.665 ± 0.047
CCACAGGAUACUAUACAACCUACUACCUCA	1.87 ± 0.13
GGAGACCUAACUAUACAACAUACUACCUCA	0.303 ± 0.036
CCUCCUGGAUACUAUACAACCUACUACCUCA	2.25 ± 0.13
CCUCAGGAUACAAUACAACCUACUACCUCA	2.01 ± 0.12
GCACUGGAUACUAUACAACCAACUACCUCA	0.167 ± 0.017
CCUCAUGGAUACUAUACAACCUACUACCUCA	2.31 ± 0.13
GGUCAGGAUACUAUACAACCUACUAGCUCA	0.255 ± 0.033
CCUCUGGAUACUAUACAACCUACUACCUA	1.52 ± 0.096
GCUCUGGAUACUAUACAACCUAUCUACCUCA	0.356 ± 0.028
GCUCACGAUACUAUACAACCUACUACCUCA	1.83 ± 0.092
GGUCUCGAUACUAUACAACCUACUACCACA	0.758 ± 0.064
GGAGACCUAUCUAUACAACCUACUACCUGA	0.516 ± 0.057
GGCCUGGAUACUAUACAACCUACUACCUCA	1.74 ± 0.098
CCUCUGGAUACUAAACUACCUACUACCUCA	1.24 ± 0.098
GGAGAGGGUACUAUACAACCUACUACCUCA	1.17 ± 0.051
CCUCUGGAUACUAUCAACCUACUACCUCA	1.82 ± 0.12
CCUCGGGAUACUAUACAACCUACUACCUCA	2.3 ± 0.16
GGAGACCAUACUAUUCUACCUACUACCUCA	0.224 ± 0.035
GGAGACCAUACUAUUCAACCUACUACCACA	1.05 ± 0.078
GGUUGGAUACUAUACAACCUACUACCUCA	1.78 ± 0.1

Sequence	pre-steady-state target cleavage rate
GCUCUGGAUACUAUACAACCAUCUACCUCA	0.0463 ± 0.011
CCUCUGGAUACUAUACAACCUACUACCUACA	1.79 ± 0.096
GGUCUGGAUACUAUACAACCUACUACCUCU [g2:g28:cont:t1U]	1.59 ± 0.11
GCUCUGGAUACUAUACAACCUACUACCUACA	1.87 ± 0.13
GCUCUUGAUACUAUACAACCUACUACCUCA	2.03 ± 0.11
GCUCUGGUUACAAUACAACCUACUACCUCA	1.98 ± 0.12
GCUGUGGAUACUAUACAACCUACUACCUGA	0.776 ± 0.18
GGACUGGAUAGUAUACAACCUUCUACCUCA	0.575 ± 0.045
CCUCUGGAUACUAUAGAACCUACAACCUCA	0.0249 ± 0.007
GCUCGGGAUACUAUACAACCUACUACCUCA	1.5 ± 0.071
GGAGACGAUACAAUACAACCUACUACCUCA	1.29 ± 0.097
GGACUGGAUACUAUACCACCUACUACCUCA	1.17 ± 0.082
CCUCAGGAUACUUUACAACCUACUACCUCA	2.1 ± 0.13
GCACUGGAUACUAUACAUCCUACUACCUCA	1.88 ± 0.096
CCUCUGGAUACUAUACAACCUAGUACCUCA	0.172 ± 0.039
CCUCUGGAUACUAUGCAACCUACUACCUCA	2.09 ± 0.13
GCUCUGGAUAGAUUACAACCUACUACCUCA	0.735 ± 0.048
CCUCUGGUUACUAUACAACCUACUAGCUCA	0.705 ± 0.055
GCUCUGGAUACUAUUCAACCUACUACCUCA	1.87 ± 0.11
GGACUGGAUACUAUACAACUUACUACCUCA	0.518 ± 0.023
CCUCUGGAUACUAUACAACCUACUAACCUCA	2.09 ± 0.13
GGUCUGGAUACUAUACAACCUACUACCUCC [g2:g28:cont:t1C]	1.54 ± 0.11
